Experimental data as given in PubChem BioAssay (EPA / NIEHS).
Results filed as inconclusive are left out. Some compounds were tested as several samples or in several runs, with calls that do not always agree. Active and inactive are the calls of the source. How the source made its calls: active means hit-call score of the fitted dose curve at least 0.9, where 1 is the maximum; inconclusive means response in the unintended direction; inactive means score below 0.9.

Assays:
[1] = molecular target: Cellular tumor antigen p53 (Homo sapiens) (UniProt P04637); test: TOX21_p53_BLA_p3_ratio: Tox21 HCT-116 p53 Agonism Beta-lactamase Assay, Ratio, Phase 3 (AID 2283596)
Cellular tumor antigen p53 (Homo sapiens), sequence (P04637 whole entry, looked up): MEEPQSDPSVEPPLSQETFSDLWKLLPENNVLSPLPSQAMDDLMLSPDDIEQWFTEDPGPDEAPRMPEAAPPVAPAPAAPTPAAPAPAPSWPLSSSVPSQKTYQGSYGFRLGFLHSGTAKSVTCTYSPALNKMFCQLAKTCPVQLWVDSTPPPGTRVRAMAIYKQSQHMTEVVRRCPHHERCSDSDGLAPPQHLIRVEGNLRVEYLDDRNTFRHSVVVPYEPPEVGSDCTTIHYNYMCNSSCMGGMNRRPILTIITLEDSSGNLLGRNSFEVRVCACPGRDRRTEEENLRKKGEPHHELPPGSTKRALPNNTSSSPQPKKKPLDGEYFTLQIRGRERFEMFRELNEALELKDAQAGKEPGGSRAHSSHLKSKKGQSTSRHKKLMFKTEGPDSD
Outline: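 Cells were seeded at 4000/well, rested 5 h at 37C, then dosed with DMSO compound solutions (217-fold dilution) for 16 h. CCF4-AM substrate was loaded for 2 h at room temperature, and the 460/530 nm emission ratio was fitted for gain of signal versus DMSO.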

[2] = molecular target: Cellular tumor antigen p53 (Homo sapiens) (UniProt P04637); test: TOX21_p53_BLA_p5_ratio: Tox21 HCT-116 p53 Agonism Beta-lactamase Assay, Ratio, Phase 5 (AID 2283599)
Outline: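 HCT-116 p53-bla cells (4000/well) plated 5 h, dosed with compound (217-fold DMSO dilution) for 16 h at 37 C; CCF4-AM substrate 2 h at room temperature. Activity is the 460/530 nm emission ratio (405 nm excitation), fitted in gain-of-signal direction versus DMSO.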

[3] = TOX21_p53_BLA_p5_viability: Viability Assessment in the Tox21 HCT-116 p53 Agonism Beta-lactamase Assay, Phase 5 (AID 2283600)
Outline: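 Luciferase-coupled ATP quantitation of cells treated for 16 h (37C, 5% CO2) with test chemicals delivered in DMSO via a 217-fold dilution; 4000 cells/well; reagent incubated 30 min at room temperature before luminescence reading.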

[4] = molecular target: Cellular tumor antigen p53 (Homo sapiens) (UniProt P04637); test: TOX21_p53_BLA_p4_ratio: Tox21 HCT-116 p53 Agonism Beta-lactamase Assay, Ratio, Phase 4 (AID 2283601)
Outline: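 HCT-116 p53 beta-lactamase reporter cells (4000/well) preincubated 5 h, then compound (217-fold dilution of DMSO stock) for 16 h at 37C. CCF4-AM substrate added 2 h at room temperature; 460/530 nm emission ratio fitted upward versus DMSO.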

PGR (gene 5241) [5] = molecular target: PGR (gene 5241) (UniProt P06401); test: TOX21_PR_BLA_Followup_Antagonist_ratio: Tox21 HEK293 Progesterone Receptor (PR) Antagonism Beta-lactamase Follow-Up Assay, Ratio (AID 2283934);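 further: PR-UAS-bla HEK293T cells stimulated with 1 nM R5020 agonist for 16 hr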
PGR (gene 5241), sequence (P06401 whole entry, looked up): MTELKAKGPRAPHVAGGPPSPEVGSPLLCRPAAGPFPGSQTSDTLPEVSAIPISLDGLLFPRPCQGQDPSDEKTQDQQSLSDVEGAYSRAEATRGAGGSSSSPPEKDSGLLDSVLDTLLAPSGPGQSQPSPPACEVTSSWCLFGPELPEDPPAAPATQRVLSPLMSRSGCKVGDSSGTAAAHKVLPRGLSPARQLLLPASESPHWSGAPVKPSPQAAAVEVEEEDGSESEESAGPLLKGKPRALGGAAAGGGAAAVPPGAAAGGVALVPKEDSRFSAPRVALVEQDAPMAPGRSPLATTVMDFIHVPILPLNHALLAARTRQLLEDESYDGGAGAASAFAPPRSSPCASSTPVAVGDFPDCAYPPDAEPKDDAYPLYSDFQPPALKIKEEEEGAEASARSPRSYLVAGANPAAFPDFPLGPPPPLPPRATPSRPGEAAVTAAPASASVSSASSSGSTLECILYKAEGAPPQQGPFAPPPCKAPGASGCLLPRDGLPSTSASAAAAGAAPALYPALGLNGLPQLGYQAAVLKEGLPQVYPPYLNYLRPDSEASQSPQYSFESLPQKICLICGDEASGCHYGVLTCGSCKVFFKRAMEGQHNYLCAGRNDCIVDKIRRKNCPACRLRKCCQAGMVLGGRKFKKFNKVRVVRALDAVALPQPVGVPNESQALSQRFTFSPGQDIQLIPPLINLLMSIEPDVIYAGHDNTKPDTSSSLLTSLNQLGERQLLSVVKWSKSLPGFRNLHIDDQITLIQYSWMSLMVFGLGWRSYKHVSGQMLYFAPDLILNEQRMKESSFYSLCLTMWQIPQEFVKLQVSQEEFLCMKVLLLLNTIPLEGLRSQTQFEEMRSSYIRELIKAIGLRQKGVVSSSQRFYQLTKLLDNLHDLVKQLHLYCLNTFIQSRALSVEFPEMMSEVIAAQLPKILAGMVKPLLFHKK
Outline: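 Measured in PR-UAS-bla HEK293T cells co-treated with compound and 1 nM promegestone for 16 hr; beta-lactamase ratio read after 2 h FRET substrate loading, with parallel CellTiter-Glo cytotoxicity.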

[6] = TOX21_PR_BLA_Followup_Agonist_viability: Viability Assessment in the Tox21 HEK293 Progesterone Receptor (PR) Agonism Beta-lactamase Follow-Up Assay (AID 2283935);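 further: signal loss means lower viability so actives are cytotoxic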
Outline: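 Viability is read as CellTiter-Glo luminescence, where loss of signal indicates cytotoxicity. The cells are PR-UAS-bla HEK293T given compounds for 16 hr at 37C and 5% CO2, in the same wells used for the bla readout.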

[7] = TOX21_PR_BLA_Followup_Antagonist_viability: Viability Assessment in the Tox21 HEK293 Progesterone Receptor (PR) Antagonism Beta-lactamase Follow-Up Assay (AID 2283936);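 further: cells exposed to compound with R5020 agonist for 16 h; hits lower the luminescence signal meaning cytotoxicity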
Outline: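 PR-UAS-bla HEK293T cells in medium with 2% charcoal-stripped FBS were treated with compounds plus R5020 for 16 hr at 37C. After the beta-lactamase read, CellTiter-Glo was added to the same wells and luminescence read after 30 min at room temperature.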

PGR (gene 5241) [8] = molecular target: PGR (gene 5241) (UniProt P06401); test: TOX21_PR_LUC_Followup_Antagonist: Tox21 HEK293 Progesterone Receptor (PR) Antagonism Luciferase Follow-Up Assay (AID 2283938);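 further: curve fitted upward as signal gain over DMSO baseline despite antagonist label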
Outline: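 HEK293-PR-A-luc cells were precultured 5 days in medium with 10% charcoal-stripped FBS, seeded 3,000/well, then exposed to compounds in DMSO for 16 h at 37C. Luciferase was read by ONE-Glo luminescence after 30 min at room temperature.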

[9] = TOX21_PR_LUC_Followup_Antagonist_viability: Viability Assessment in the Tox21 HEK293 Progesterone Receptor (PR) Antagonism Luciferase Follow-Up Assay (AID 2283940)
Outline: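 Loss of CellTiter-Glo ATP signal indicates cytotoxicity in HEK293-PR-A-luc cells grown in 10% charcoal-stripped FBS medium, seeded 3,000 per well and incubated 16 h with compound at 37C.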

[10] = TOX21_PR_LUC_Followup_Agonist_viability: Viability Assessment in the Tox21 HEK293 Progesterone Receptor (PR) Agonism Luciferase Follow-Up Assay (AID 2283941);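 further: loss of signal means cytotoxicity so actives lower viability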
Outline: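 Seeding: HEK293-PR-A-luc, 3,000 cells/well, 5 h at 37C. Treatment: compound in DMSO, 16 h, 37C. Read: CellTiter-Glo ATP luminescence, signal loss taken as lower viability.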

[11] = TOX21_p53_BLA_p4_viability: Viability Assessment in the Tox21 HCT-116 p53 Agonism Beta-lactamase Assay, Phase 4 (AID 2283597);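 further: hits lower the luminescence signal meaning cytotoxicity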
Outline: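 Cytotoxicity was inferred from loss of CellTiter-Glo luminescence. HCT116 cells had been dosed with compounds after 5 h plating, incubated 16 h at 37C and 5% CO2, and exposed to the CCF4-AM substrate for 2 h.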

[12] = TOX21_p53_BLA_p3_viability: Viability Assessment in the Tox21 HCT-116 p53 Agonism Beta-lactamase Assay, Phase 3 (AID 2283593);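 further: cells exposed to compound for 16 h before reading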
Outline: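 HCT116 cells, 4000/well, dosed 5 h after plating by pin transfer (217-fold dilution from DMSO stock) and incubated 16 h at 37C, 5% CO2. Viability read as ATP luminescence with CellTiter-Glo after 30 min at room temperature.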

C[C@H]1CCC[C@H](O)CCCCCc2cc(O)cc(O)c2C(=O)O1
AC50 [1]: 74.2 µM (active)
outcome [1]: inactive
outcome [2]: inactive
outcome [3]: inactive
outcome [4]: inactive
AC50 (PGR (gene 5241) [5]): 4.51 µM (active)
outcome [6]: inactive
outcome [7]: inactive
AC50 (PGR (gene 5241) [8]): 10.1 µM (active)
outcome [9]: inactive
outcome [10]: inactive

Cc1nnc2n1-c1ccc(Cl)cc1C(c1ccccc1)=NC2
outcome [1]: inactive
outcome [11]: inactive
outcome [4]: inactive

CC1(C)S[C@@H]2[C@H](N)C(=O)N2[C@H]1C(=O)O
outcome [11]: inactive
outcome [2]: inactive
outcome [3]: inactive
outcome [4]: inactive

NCCc1ccc(O)cc1
outcome [1]: inactive
outcome [2]: inactive

O=NN(CCO)CCO
outcome [1]: inactive
outcome [11]: inactive
outcome [4]: inactive

CCc1cc(OC)c(C[C@H](C)N)cc1OC
outcome [11]: inactive
outcome [2]: inactive
outcome [3]: inactive
outcome [4]: inactive

CC(C)NC(C)Cc1ccc(I)cc1 (stereo unspecified)
outcome [11]: inactive
outcome [2]: inactive
outcome [3]: inactive
outcome [4]: inactive

COP(N)(=S)Oc1ccccc1C(=O)OC(C)C (stereo unspecified)
outcome [1]: inactive
outcome [11]: inactive
outcome [2]: inactive
outcome [3]: inactive
outcome [4]: inactive

CCCC(C)(COC(N)=O)COC(=O)NC1CC1 (stereo unspecified)
outcome [1]: inactive
outcome [2]: inactive
outcome [3]: inactive

CC[N+]1(C)CCCC(OC(=O)C(O)(c2ccccc2)c2ccccc2)C1 (stereo unspecified)
outcome [12]: inactive
outcome [2]: inactive
outcome [3]: inactive

CCCCCBr
outcome [11]: inactive
outcome [2]: inactive

[Cl-].[Cl-].[Sn+2]
outcome [12]: inactive
outcome [3]: inactive

C[C@H](N)[C@H](O)c1ccc(O)c(O)c1
outcome [2]: inactive
outcome [3]: inactive
outcome [4]: inactive

C[C@@H]1[C@H]2Cc3ccc(O)cc3[C@]1(C)CCN2C
outcome [11]: inactive

COc1ccc2c3c1O[C@H]1[C@H](O)CC[C@H]4[C@@H](C2)N(C)CC[C@@]341
outcome [1]: inactive
outcome [11]: inactive
outcome [3]: inactive
outcome [4]: inactive

CCC(N)Cc1c[nH]c2ccccc12 (stereo unspecified)
outcome [1]: inactive
outcome [2]: inactive
outcome [4]: inactive

O=C=NC1CCCCC1
outcome [11]: inactive
outcome [2]: inactive
outcome [3]: inactive
outcome [4]: inactive
